Common to all, as to assay: NCI-60 one-dose screen, 48 h (100 = growth as untreated, 0 = no growth, -100 = all killed)
In assay [1] the test system is NCI-H23 lung. Conditions: 10 µM unless noted.
For assay [2], the system named is NCI-H226 lung. Conditions: 10 µM unless noted.
In assay [3] the test system is NCI-H322M lung. The following applies: 10 µM unless noted.
The test system of assay [4] is NCI-H460 lung. Conditions: 10 µM unless noted.
Assay [5] deals with HOP-92 NSCLC. The following applies: 10 µM.
The test system of assay [6] is NCI-H522 lung. Conditions: 10 µM.
Assay [7] has as its system A549/ATCC NSCLC. Conditions: 10 µM unless noted.
The subject of assay [8] is 786-0 renal. Conditions: 10 µM unless noted.
For assay [9], the system named is DU-145 prostate. The following applies: 10 µM unless noted.
Assay [10] deals with K-562 leukemia. The following applies: 10 µM unless noted.
Assay [11] concerns MALME-3M melanoma. The following applies: 10 µM unless noted.
Assay [12] deals with MDA-MB-231 breast. The following applies: 10 µM unless noted.
The subject of assay [13] is RXF 393 renal. The following applies: 10 µM unless noted.
Assay [14] has as its system SF-268 CNS. Conditions: 10 µM unless noted.
In assay [15] the test system is SF-295 CNS. The following applies: 10 µM unless noted.
Assay [16] deals with SF-539 CNS. The following applies: 10 µM unless noted.
The test system of assay [17] is UACC-257 melanoma. The following applies: 10 µM unless noted.
Assay [18] has as its system M14 melanoma. The following applies: 10 µM unless noted.

This is part of a sample that, as a whole, favours compounds with a hit. Of some 83,000 tested, about 20% had one in any assay.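 96-well plates, one dose, 48 hours. Percent growth reported; active if below 10.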 Unmarked numbers belong to inactive results. The source made the active and inactive calls.

`O=C(CCCC(=O)Nc1ccc(Cn2nnc3cc(Cl)c(Cl)cc32)cc1)Nc1ccc(CN2N=NC3C=C(Cl)C(Cl)=CC32)cc1` (centres undefined): the growth in assay [1] is 62.2%; in assay [2] it was 72.7%; in [3] it was 74%; in [4], 84.1%; in assay [5], 64.7%; in [6] it was 62.4%. Moreover, the growth in assay [7] is 74.5%; in assay [8] it was 85.3%; in assay [9] it was 93.3%; in [10], 67%; in assay [11] it was 97%; in [12], 76.4%. For the same compound, the growth in assay [13] is 93.7%; in assay [14], 78.1%; in assay [15] it was 71.9%; in assay [16] it was 88.2%; in assay [17], 81.1%; in [18], 87.2%.

Consider `COC(=O)c1ccc(C(=Nc2ccc(N(C)C(=O)CN3CCN(C)CC3)cc2)c2c(O)[nH]c3ccc(C(=O)OC)cc23)cc1`, for which the growth in assay [1] was 35.4%; in [2], 33%; in assay [3] it was 47.3%; in assay [4] it was 43.7%; in [5], 51.1%; in assay [6], 19%. Further, the growth in assay [7] was 35.6%; in assay [8], 36.4%; in assay [9], 38.2%; in assay [10], 7.19% (active); in assay [11] it was -14.7% (active); in assay [12] it was 49.2%. Also, the growth in assay [13] was 17.7%; in assay [14], 32.8%; in [15] it was 44.4%; in assay [16] it was 23.3%; in assay [17], 67.7%; in assay [18], 28.7%.

For `CC(=O)Nc1nc(C)c(C(=O)N/N=C/c2cccs2)s1`, the growth in assay [1] is 103%; in assay [2], 86.9%; in assay [3] it was 111%; in assay [4], 102%; in [5] it was 42.6%; in [6] it was 94.8%. The growth in [7] is 101%; in [8], 94.3%; in assay [9], 115%; in assay [10] it was 108%; in [11], 117%; in assay [12] it was 89.3%. The growth in assay [13] is 113%; in assay [14] it was 97%; in assay [15], 96.2%; in [16] it was 99.3%; in assay [17] it was 109%; in assay [18], 95.7%.

`CCOC(=O)c1c(C)oc2ncnc(Nc3ccc(NC(=O)Nc4ccc(CC)cc4)cc3)c12`: the growth is 90.7% in assay [1]; 104% in assay [2]; 102% in [3]; 106% in assay [4]; 94.3% in [5]; 83.5% in [6]. The growth in assay [7] is 89.2%; in assay [8], 99.8%; in assay [9], 103%; in [10], 98%; in assay [11], 101%; in assay [12], 94.7%. Further, the growth in assay [13] was 98.3%; in assay [14] it was 103%; in assay [15], 109%; in [16], 89.4%; in assay [17] it was 111%; in [18], 99.9%.

As to `COc1nc(OC)nc(-c2cc(C(=O)c3ccc(Br)cc3)n3cc(C)cc(C)c23)n1`, the growth in assay [1] was 48.1%; in assay [2] it was 34.3%; in assay [3], 81.8%; in assay [4] it was 34.8%; in assay [5], 33.9%; in [6], 57.7%. Besides, the growth in [7] was 51.3%; in assay [8], 12%; in assay [9], 76.3%; in assay [10], 91.1%; in [11], 54.1%; in assay [12], 49.8%. For the same compound, the growth in assay [13] was 11.9%; in assay [14] it was 55.4%; in assay [15], 48.7%; in [16] it was 26.2%; in assay [17] it was 94.8%; in assay [18] it was 90.3%.

As for `O=c1c(N=Nc2nccs2)c(-c2ccccc2)[nH]n1-c1nc(-c2ccccc2)cs1`, the growth is 36.3% in assay [1]; 56.2% in assay [2]; 24.5% in assay [3]; 22.5% in [4]; -8.96% (active) in assay [5]; 20.9% in assay [6]. The growth in [7] was 36.3%; in assay [8] it was 43.7%; in [9], 43.8%; in assay [10] it was 32.4%; in assay [11], 72%; in assay [12], 53.1%. For the same compound, the growth in [13] was 65.2%; in assay [14] it was 32.3%; in assay [15], 25%; in [16], 39.7%; in [17], 39.6%; in assay [18], 28.3%.

As to `Nc1nc2c(c3cnccc13)C(c1cccc(Cl)c1)Cc1cnccc1-2` (centres undefined), the growth is 0.544% (active) in assay [1]; 17.2% in assay [2]; 40.1% in assay [3]; 2.15% (active) in assay [4]; 33.1% in assay [5]; 7.88% (active) in [6]. Besides, the growth was 13.6% in assay [7]; 19.6% in assay [8]; 10.7% in assay [9]; 9.68% (active) in assay [10]; 62.4% in assay [11]; 8.99% (active) in assay [12]. Also, the growth in assay [13] was 7.47% (active); in assay [14], 20.7%; in assay [15], 8.34% (active); in assay [16] it was -18.5% (active); in assay [17], 60.2%; in assay [18], 1.08% (active).

Turning to `CCCCCSc1ccc2nc(NC(=O)OCCC)sc2c1`, the growth in assay [1] is 25.5%; in assay [2] it was 30.1%; in assay [3], 50%; in assay [4], 13.9%; in assay [5], 36.3%; in assay [6], 29.4%. Besides, the growth in assay [7] was 46.4%; in assay [8] it was 31.1%; in [9], 43.2%; in [10] it was 19%; in assay [11], 62.5%; in assay [12] it was 43.3%. In addition, the growth in [13] was 28.8%; in assay [14], 55.2%; in assay [15], 19.9%; in [16], -24.7% (active); in [17] it was 63.1%; in assay [18] it was 23.1%.

The record behind these values is PubChem BioAssay (NCI).
